Source: PubChem BioAssay (NCI)
Several values for one entry are separate records, joined by “and”; a condition that tells them apart may be missing. Equal values may be shown once. This is part of a sample that, as a whole, favours compounds with a hit. Of some 83,000 tested, about 20% had one in any assay.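 For each line, cells grew in 96-well plates with the test compound present at a single concentration for 48 hours.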 Activity calls are given as the source filed them. How the source made its calls: active means growth percent below 10; inactive means the rest.

Columns and labels:
Experiment in all cases: NCI-60 one-dose screen, 48 h (100 = growth as untreated, 0 = no growth, -100 = all killed)
Conditions in all cases: 10 µM unless noted
[1] = system: HCT-15 colon
[2] = system: HT29 colon
[3] = system: SNB-75 CNS
[4] = system: SNB-19 CNS
[5] = system: U251 CNS
[6] = system: PC-3 prostate
[7] = system: SK-MEL-5 melanoma
[8] = system: UACC-62 melanoma
[9] = system: LOX IMVI melanoma
[10] = system: SK-MEL-28 melanoma
[11] = system: SK-MEL-2 melanoma
[12] = system: EKVX NSCLC
[13] = system: SN12C renal
[14] = system: UO-31 renal
[15] = system: TK-10 renal
[16] = system: ACHN renal
[17] = system: CAKI-1 renal
[18] = system: A498 renal
[19] = system: CCRF-CEM leukemia
[20] = system: MOLT-4 leukemia

Compound	growth [1]	growth [2]	growth [3]	growth [4]	growth [5]	growth [6]	growth [7]	growth [8]	growth [9]	growth [10]	growth [11]	growth [12]	growth [13]	growth [14]	growth [15]	growth [16]	growth [17]	growth [18]	growth [19]	growth [20]
Cc1cccc(Cc2cnc(NC(=O)CCCOc3ccc(Cl)cc3)s2)c1	24.6% (inactive)	11.6% (inactive)	21.3% (inactive)	27.6% (inactive)	14% (inactive)	42.5% (inactive)	30.7% (inactive)	32.4% (inactive)	35.6% (inactive)	58.4% (inactive)	67.2% (inactive)	41.4% (inactive)	34.9% (inactive)	19% (inactive)	38.3% (inactive)	12.1% (inactive)	27.1% (inactive)	-2.46% (active)	16.3% (inactive)	40.1% (inactive)
NNCCc1ccccc1	99.7% (inactive) and 91.6% (inactive)	96.5% (inactive) and 100% (inactive)	107% (inactive) and 78.7% (inactive)	98.5% (inactive) and 102% (inactive)	104% (inactive) and 93.7% (inactive)	92% (inactive) and 94.6% (inactive)	90.7% (inactive) and 93.7% (inactive)	89.9% (inactive)	98.2% (inactive) and 88% (inactive)	110% (inactive) and 95.5% (inactive)	100% (inactive) and 106% (inactive)	101% (inactive) and 86.2% (inactive)	96.2% (inactive) and 93% (inactive)	77.5% (inactive)	118% (inactive)	92% (inactive) and 89.9% (inactive)	99.7% (inactive) and 88.3% (inactive)	105% (inactive) and 88.4% (inactive)	90.9% (inactive) and 106% (inactive)	104% (inactive) and 96.4% (inactive)
CCCN1C(=O)/C(=c2\sc3n(c2=O)C2C(NN=3)N(CC)C(=O)N2CC)c2ccccc21 (stereo not given)	12.5% (inactive)	3.33% (active)	17.2% (inactive)	27.7% (inactive)	17.6% (inactive)	32.9% (inactive)	14.3% (inactive)	24.7% (inactive)	17.1% (inactive)	48.1% (inactive)	55% (inactive)	52.4% (inactive)	23.1% (inactive)	33.6% (inactive)	73.9% (inactive)	33.1% (inactive)	33.8% (inactive)	5.22% (active)	13.6% (inactive)	19.1% (inactive)
COc1cc(Nc2nc3ccccc3cc2C(=O)Nc2ccc(F)c(F)c2)cc(OC)c1OC	13.5% (inactive)	28.5% (inactive)	45.4% (inactive)	25.3% (inactive)	19.1% (inactive)	10.7% (inactive)	13.8% (inactive)	12.9% (inactive)	17.6% (inactive)	35.7% (inactive)	48.2% (inactive)	30% (inactive)	12.5% (inactive)	21.8% (inactive)	47.8% (inactive)	5.68% (active)	46.5% (inactive)	-3.64% (active)	24.7% (inactive)	14.2% (inactive)
Clc1nccc2c(-c3csc(-c4c[nH]c5ccc(Br)cc45)n3)c[nH]c12	-49.4% (active)	5.95% (active)	21% (inactive)	44.6% (inactive)	-2.09% (active)	19.9% (inactive)	47.2% (inactive)	17% (inactive)	-31.9% (active)	-8.62% (active)	48.7% (inactive)	42.5% (inactive)	54% (inactive)	9.83% (active)	28.6% (inactive)	6.55% (active)	32.9% (inactive)	-1.69% (active)	20.1% (inactive)	22% (inactive)
Cc1nonc1-c1ccc2c(c1)OCO2	97.5% (inactive) and 107% (inactive)	102% (inactive) and 107% (inactive)	96.3% (inactive) and 96.6% (inactive)	112% (inactive) and 95.7% (inactive)	93.7% (inactive) and 108% (inactive)	96% (inactive)	99.3% (inactive) and 101% (inactive)	110% (inactive) and 97.7% (inactive)	94.5% (inactive) and 98.4% (inactive)	118% (inactive) and 169% (inactive)	113% (inactive) and 100% (inactive)	90% (inactive) and 104% (inactive)	109% (inactive) and 103% (inactive)	95.2% (inactive) and 96.6% (inactive)	105% (inactive) and 121% (inactive)	109% (inactive) and 107% (inactive)	82.2% (inactive) and 103% (inactive)	166% (inactive)	86.9% (inactive) and 94.1% (inactive)	94.8% (inactive)
Nc1n[nH]c2cccc(C#Cc3cccc(C(=O)Nc4ccc(CN5CCOCC5)c(C(F)(F)F)c4)c3)c12	22.5% (inactive)	17.4% (inactive)	52.9% (inactive)	75.2% (inactive)	40.3% (inactive)	29.5% (inactive)	17.5% (inactive)	5.89% (active)	6.76% (active)	14.5% (inactive)	23.3% (inactive)	63.4% (inactive)	54.8% (inactive)	22.3% (inactive)	76.2% (inactive)	24.8% (inactive)	73.4% (inactive)	67.5% (inactive)	20.7% (inactive)	16.9% (inactive)
Cc1oc2c(Cc3ccc(NC(=O)c4ccc(Cl)cc4)cc3)ncnc2c1C(=O)NO	103% (inactive)	89.6% (inactive)	106% (inactive)	105% (inactive)	104% (inactive)	97.7% (inactive)	86.1% (inactive)	89.9% (inactive)	102% (inactive)	107% (inactive)	88.3% (inactive)	102% (inactive)	103% (inactive)	85.4% (inactive)	95.6% (inactive)	106% (inactive)	98.9% (inactive)	85.2% (inactive)	90.9% (inactive)	82.5% (inactive)
O=Nc1c(O)ccc2ccccc12	43% (inactive) and 103% (inactive)	24.7% (inactive) and 109% (inactive)	114% (inactive)	105% (inactive) and 106% (inactive)	99.4% (inactive)	6.57% (active) and 72.4% (inactive)	80.9% (inactive) and 82.8% (inactive)	21.2% (inactive) and 87.4% (inactive)	3.68% (active) and 73.6% (inactive)	83% (inactive) and 102% (inactive)	36.5% (inactive) and 107% (inactive)	91.4% (inactive)	4.86% (active) and 93.6% (inactive)	55.3% (inactive) and 52.1% (inactive)	115% (inactive)	57.7% (inactive) and 83.3% (inactive)	71.2% (inactive) and 96.3% (inactive)	84.6% (inactive) and 99.1% (inactive)	20.6% (inactive) and 58.4% (inactive)	71.3% (inactive) and 72.6% (inactive)
Nc1ccc(-c2nc3ccc4[nH]ncc4c3c3c2CCCC3)cc1F	15.5% (inactive)	28% (inactive)	19.3% (inactive)	41.9% (inactive)	26.8% (inactive)	27.7% (inactive)	4.72% (active)	14.5% (inactive)	29.4% (inactive)	34.4% (inactive)	6.74% (active)	33.5% (inactive)	27.3% (inactive)	-4.24% (active)	22.1% (inactive)	11.6% (inactive)	7.39% (active)	-0.345% (active)	20.5% (inactive)	18.5% (inactive)
Nc1ccc(S(=O)(=O)c2ccc(N)cc2)cc1	114% (inactive) and 106% (inactive)	106% (inactive) and 98.1% (inactive)	87.8% (inactive)	100% (inactive) and 104% (inactive)	94.6% (inactive) and 106% (inactive)	85.2% (inactive) and 94.1% (inactive)	92.8% (inactive) and 108% (inactive)	98.7% (inactive) and 104% (inactive)	94.6% (inactive) and 102% (inactive)	114% (inactive) and 102% (inactive)	122% (inactive) and 113% (inactive)	94.7% (inactive)	101% (inactive)	89.8% (inactive) and 75.5% (inactive)	100% (inactive)	96.9% (inactive) and 110% (inactive)	86.6% (inactive)	103% (inactive) and 106% (inactive)	94.8% (inactive) and -23.9% (active)	109% (inactive) and 108% (inactive)
C/C(=C(\c1ccc(OCCN2CCOCC2)cc1)c1ccc(OC(=O)C2CCCCC2)cc1)c1ccc(Cl)cc1	97.7% (inactive)	76.3% (inactive)	109% (inactive)	100% (inactive)	99.5% (inactive)	68.2% (inactive)	91.6% (inactive)	87.9% (inactive)	102% (inactive)	99.1% (inactive)	92.6% (inactive)	94.1% (inactive)	94.7% (inactive)	81.8% (inactive)	96.4% (inactive)	104% (inactive)	77.9% (inactive)	92.6% (inactive)	-24.6% (active)	91.1% (inactive)
CC(=O)c1nn(-c2ccccc2)/c(=N/N=Cc2cn(-c3ccccc3)nc2-c2cc3ccccc3oc2=O)s1	98.1% (inactive)	109% (inactive)	104% (inactive)	103% (inactive)	91.6% (inactive)	101% (inactive)	101% (inactive)	92.9% (inactive)	98.9% (inactive)	111% (inactive)	103% (inactive)	97.2% (inactive)	105% (inactive)	84% (inactive)	103% (inactive)	101% (inactive)	88.5% (inactive)	120% (inactive)	101% (inactive)	95.9% (inactive)
